Assays:
Assay in all cases: PBM binding z-score (relative to random genomic background probes); higher = stronger binding; sequences stand for … in GC…GCGATTGACAGCGTAGAATGAAGG
[1] = tested on: FXR:RXRa (NR concentration 270 nM, RXRa partner concentration 90 nM)
Outline: (§1)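 The probes on custom Agilent 4×180K protein-binding microarrays were double-stranded, with 34-nt variable regions bearing direct-repeat seeds, single-nucleotide variants, half-site ablations and random human genomic background sequences. Incubation lasted 1 h with ligand-free nuclear receptor dimers in PBS pH 7.4, 2% milk, 0.02% Triton X-100, 1 mM DTT, 0.2 mg/mL BSA and 0.4 mg/ml salmon testes DNA. Antibodies against each partner (one per run) detected bound dimers, and fluorescence scans were regression-normalized. Binding z-scores take the random background probes as reference.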

[2] = tested on: LXRa:RXRa (NR concentration 270 nM, RXRa partner concentration 90 nM)
Outline: as §1

[3] = tested on: LXRa homodimer (NR concentration 270 nM)
Outline: as §1

[4] = tested on: LXRb:RXRa (NR concentration 270 nM, RXRa partner concentration 90 nM)
Outline: as §1

[5] = tested on: LXRb homodimer (NR concentration 270 nM)
Outline: as §1

[6] = tested on: PPARa:RXRa (NR concentration 270 nM, RXRa partner concentration 90 nM)
Outline: as §1

[7] = tested on: PPARg:RXRa (NR concentration 180 nM, RXRa partner concentration 90 nM)
Outline: as §1

[8] = tested on: PPARg:RXRa 270nM:90nM, anti-RXR (NR concentration 270 nM, RXRa partner concentration 90 nM)
Outline: as §1

[9] = tested on: PPARg:RXRa 30nM:10nM, anti-RXR (NR concentration 30 nM, RXRa partner concentration 10 nM)
Outline: as §1

[10] = tested on: PPARg:RXRa 90nM:30nM, anti-RXR (NR concentration 90 nM, RXRa partner concentration 30 nM)
Outline: as §1

Sequence	PBM binding z-score [1]	PBM binding z-score [2]	PBM binding z-score [3]	PBM binding z-score [4]	PBM binding z-score [5]	PBM binding z-score [6]	PBM binding z-score [7]	PBM binding z-score [8]	PBM binding z-score [9]	PBM binding z-score [10]
CGTCCAAGGTTAGAGAGGTCAGTGAATGCCGAGT	2.67	3.01	1.94	2.48	-0.312	3.11	0.589	1.66	-0.029	0.655
CGAACTAGGTCATTCACAGGACAGTGAATAGTAA	4.72	3.19	0.593	2.48	0.493	4.67	7.34	6.26	3.72	5.9
GCTATTAGCTGAAAGGGCAACCGAATGATTCTCG	0.0536	0.222	-0.091	0.372	-0.619	1.19	1.15	2.72	0.859	2.07
CTCGAAAGCTCGGTTGAGGTGAGTATACGGATAA	-0.222	-0.554	-0.444	-0.393	-0.608	-0.294	-0.189	-0.312	-0.328	-0.403
TCTTGTAGATCAAAAGTTAAGAAAGCCGAAGCCT	0.493	0.329	-0.368	0.277	-0.137	1.31	1.83	4.32	3.84	4.55
TAGCCTAGGTCAGATCGGGCCAATATACGCTATA	1.51	1.46	0.0992	1.22	0.0531	1.79	0.875	0.613	-0.00847	0.383
TCATATAGGTAAACAGGTGAAAATCCGTAAGTTA	1.24	1.11	0.438	1.28	0.151	2.23	2.95	3.15	4.38	3.6
CCTGCTAGGTCATAGTCAGCTAATCTACAGTATG	3.02	2.11	0.646	1.7	0.153	3.12	1.77	2.14	0.394	1.32
TCAGACAGGTGAAGGTAACTCACGTACGCAGTCG	0.8	2.26	-0.278	0.983	-0.343	1.2	0.954	2.09	3.55	2.75
CAAACTAGGTCACGAAAAGTCAAAGTCGAATGAC	4.52	5.32	0.989	3.22	0.716	5.53	9.43	7.43	5.91	7.51
TCGAGTAGGTTACCTATGGGGCATTCAGCTTTCT	0.0442	1.74	-0.775	0.927	-1.31	1.24	0.475	1.01	1.17	1.17
CCTAGCAGGTCAATCTGGGTCACTCAAGGCTTGA	5.49	6.27	1.3	4.34	0.627	4.97	4.83	5.3	2.13	4.43
CCTACTGGGCCAAAAAGGTCATGGATGCCGATAA	3.67	4.35	2.1	4.13	-0.189	5.2	4.16	4.82	1.68	3.88
AACTCTAGGTAAAGTTCAGTGAAAGATCGATAGA	0.741	1.51	1.46	1.06	0.134	2.44	3.7	4.77	2.77	4.53
CGTGCAAGGTCAGCAGGTCAGTGAAAGCGACGTG	6.34	4.37	0.442	3.25	-0.32	5.48	4.89	4.92	1.7	3.51
TGACCAAGGTGAAAGGTCGTTGATGCACGCCTTG	3.6	2.98	0.293	2.62	-0.814	5.24	8.5	7.41	6.27	7.51
ATATGTAGGTTAAGGGTCATTTAGGTTGGTTCGC	5.62	4.94	3.45	4.87	1.82	6.75	11.6	9.62	10.6	11
TATTGTAGATCAATAGAGGTTAAGAAAGTGCGCT	0.833	3.7	0.984	1.79	0.902	1.97	0.757	0.86	0.535	0.718
TCTAGCTGGCCAGAGGGTCACTCAAGAGGTACGG	1.2	0.792	-0.669	1.05	-0.983	1.89	0.596	1.85	1.77	1.44
TCTGCTAGGACAGTTGGTCAGCTAACGAGCTGCC	-0.435	-0.527	-0.541	-0.91	-0.315	-0.722	-0.522	-0.161	0.654	0.296
ATACCAAGGCGATCGTGAGGTCGTTGATACTAAC	0.659	0.195	0.46	0.571	-0.375	0.703	0.16	-0.337	-0.383	-0.191
CCTACTGGGCCATTCAGAGGTCATTGCTCATATG	2.76	4.37	6.67	3.6	0.398	3.57	1.99	2.92	0.777	2.16
GCTAGTTGGTCAGTAAAAGGTCACACAACGGTCG	3.52	4.37	4.08	4.15	0.685	4.73	3.31	4.38	2.61	4.66
AGAATGAGGTTACCAAAGATGAGGGAAACGCTTG	1.89	2.71	-0.269	1.35	-0.264	3.26	2.61	2.78	1.03	1.94

— the supplement of paper PMC6555819
